PMC4336329 (PLoS ONE, 2015)
Among all 310,000 compounds or so, about 14,000 (4.5%) showed an effect of 50% or more. Effects have a minus sign here. The sample holds strong results, similar compounds and a random draw of the others, so the mix is not that of the screen.

biological target: human ether-à-go-go-related gene (hERG) potassium channel (human, UniProt Q12809); assay: primary screen, population patch clamp on CHO cells stably expressing hERG; higher = less effect of the substance
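Also: peak tail current of the secondary pulse compared with the same well before compound.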

human ether-à-go-go-related gene (hERG) potassium channel, sequence (Q12809 whole entry, looked up): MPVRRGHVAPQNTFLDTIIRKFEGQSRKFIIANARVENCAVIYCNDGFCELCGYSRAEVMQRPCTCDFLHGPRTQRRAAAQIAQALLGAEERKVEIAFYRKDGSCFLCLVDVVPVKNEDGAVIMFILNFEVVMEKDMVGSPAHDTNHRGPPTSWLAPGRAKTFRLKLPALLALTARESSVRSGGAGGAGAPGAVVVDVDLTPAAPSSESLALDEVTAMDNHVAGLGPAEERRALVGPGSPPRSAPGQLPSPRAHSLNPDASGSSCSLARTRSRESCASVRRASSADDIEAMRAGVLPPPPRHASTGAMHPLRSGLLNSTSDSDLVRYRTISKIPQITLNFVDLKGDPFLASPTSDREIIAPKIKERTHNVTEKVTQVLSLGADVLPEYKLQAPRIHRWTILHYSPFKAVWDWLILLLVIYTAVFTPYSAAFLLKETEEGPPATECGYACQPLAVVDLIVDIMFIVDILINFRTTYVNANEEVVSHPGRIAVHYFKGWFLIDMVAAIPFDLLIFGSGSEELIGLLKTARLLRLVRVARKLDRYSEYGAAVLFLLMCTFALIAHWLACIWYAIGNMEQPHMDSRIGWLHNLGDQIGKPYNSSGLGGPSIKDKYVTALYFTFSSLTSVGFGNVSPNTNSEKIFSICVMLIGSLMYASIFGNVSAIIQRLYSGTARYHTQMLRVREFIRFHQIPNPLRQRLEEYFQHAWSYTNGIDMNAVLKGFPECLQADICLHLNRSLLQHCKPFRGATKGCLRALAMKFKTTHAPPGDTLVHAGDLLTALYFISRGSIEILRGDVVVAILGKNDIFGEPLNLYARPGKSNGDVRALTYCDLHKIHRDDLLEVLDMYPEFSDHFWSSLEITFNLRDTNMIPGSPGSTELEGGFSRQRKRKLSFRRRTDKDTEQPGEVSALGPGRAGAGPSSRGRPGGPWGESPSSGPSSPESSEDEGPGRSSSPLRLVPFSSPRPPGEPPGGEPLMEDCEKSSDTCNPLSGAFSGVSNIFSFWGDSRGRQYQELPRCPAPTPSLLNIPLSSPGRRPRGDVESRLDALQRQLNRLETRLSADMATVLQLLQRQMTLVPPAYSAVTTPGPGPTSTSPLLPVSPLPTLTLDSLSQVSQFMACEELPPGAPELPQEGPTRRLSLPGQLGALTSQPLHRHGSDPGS

SMILES | hERG current change (%, negative = inhibition) at 10uM
O=C(Nn1c(C2CCCCC2)nc2ccccc2c1=O)c1ccc(Cl)c([N+](=O)[O-])c1 | -9.26%
N#Cc1ccc(S(=O)(=O)NC2CCN(Cc3ccccc3)CC2)cc1 | -31.8%
COc1ccc(C)cc1NC(=O)c1cc2c(s1)CCC2 | -5.71%
Cc1ccc(C)c(NC(=S)NCCN(C2CCCCC2)C2CCCC2)c1 | -68.5%
Cn1cnnc1Sc1ccc(C(F)(F)F)cc1[N+](=O)[O-] | 2.45%
COc1nc(OC)nc(N2CCC(C(=O)NCc3cccs3)CC2)n1 | -45%
COc1cc2c(cc1OC)C(c1ccccc1F)OC(=O)C2 (stereo not shown) | 6.96%
C/C(=N/NC(=O)c1ccc2c(c1)OCO2)c1ccc(NC(=O)c2ccc(F)cc2)cc1 | 9.33%
CN(C)c1ccc(/C=C2\SC(N3CCCCC3)=NC2=O)cc1 | -21.8%
O=C(N/N=C/c1ccc(Br)s1)c1cccc([N+](=O)[O-])c1 | 12.2%
COc1ccc(C(=O)OCC(=O)Nc2c(C)cccc2C)cc1 | 17.4%
COC(=O)C1=C(N)Oc2cc(C)n(Cc3cccnc3)c(=O)c2C1c1ccc(OC)c(OC)c1 (stereo not shown) | -19%
COCCOCC(O)CN1CCN(c2ccccc2)CC1.O=C(O)C(=O)O (stereo not shown) | -3.37%
COc1ccc(C(=O)C[n+]2ccc3c(c2)nnn3-c2ccccc2)cc1.[Br-] | -60.5%
COc1ccc(Br)cc1CN(C)C(=O)Cc1ccc(S(=O)(=O)N2CCOCC2)s1 | -70.4%
CCN(CC)CCn1c2c(c(SCC(=O)Nc3nc(C)cs3)nc1=O)CCC2 | -48.7%
O=[N+]([O-])c1ccc(Sc2nccn2Cc2ccccc2)cc1 | -59.5%
Nc1cc(-c2ccccc2)nn1Cc1ccc(Cl)cc1 | -19%
NS(=O)(=O)c1ccc(NN=C2CCN(Cc3ccccc3)CC2)c([N+](=O)[O-])c1 | -17.6%
COCCNC(=O)c1cc(-c2ccc(OC)c(OC)c2)on1 | -1.95%
O=C(NCCN1CCOCC1)[C@H](Cc1ccccc1)N1C(=O)c2ccccc2C1=O | -2.06%
COc1ccc(C(=O)Oc2cccc(/C=N/NC(N)=S)c2)cc1 | 11.7%

SMILES | hERG current change (%, negative = inhibition) at 10uM
CCOc1ccc2[nH]c(=O)c(CN(CCO)C(=O)c3ccccc3F)cc2c1 | -0.495%
c1cnc2ccc(C(c3nnnn3C3CCCC3)N3CCN4CCCC4C3)cc2c1 (stereo not shown) | -45.2%
COc1ccc(NC(=O)/C(C#N)=C\c2ccc(Br)o2)cc1 | 4.52%
CCn1cc(C(=O)NCc2cccc(C(F)(F)F)c2)c(=O)c2ccc(C)nc21 | 2.71%
Cc1oc(-c2cccs2)nc1CN1CCN(Cc2ccc(F)c(F)c2)C(CCO)C1 (stereo not shown) | -47.2%
CCN(CC)c1ccc(NC(=O)CN2CCN(c3nc(C)cc(C)n3)CC2)cc1 | -21.7%
CCOC(=O)Cc1csc(NC(=O)c2ccco2)n1 | 0.229%
COc1ccc([C@@H]2CC=C(C(=O)O)[C@H](c3ccc(F)cc3)N2S(=O)(=O)c2ccc(Cl)cc2)cc1 | 27.2%
Cn1c(=O)cc(N2CCCCC2)[nH]c1=O | 9.92%
CC(NC1CCN(Cc2ccccc2)CC1)c1ccc(F)cc1 (stereo not shown) | 3.46%
COc1ccc(-c2noc(-c3ccoc3C)n2)cc1 | 39.5%
CCOc1ccc2oc(C(=O)NC3CCN(Cc4ccccc4)CC3)c(C)c2c1.Cl | -15.1%
O=C(CCc1nnc(-c2ccsc2)o1)NCc1ccccc1OC(F)(F)F | 3.76%
Cc1ccc([N+](=O)[O-])cc1-c1ccc(/C=N/NC(=O)CN2CCOCC2)o1 | -38.9%
CN(C)/C=C/C(=O)c1ccc(C(F)(F)F)cc1F | 15.3%
C(=N\C(/N=C/c1ccco1)c1ccco1)/c1ccco1 | -5.1%
S=c1[nH]nc(-c2ccc(Br)cc2)n1-c1ccc(Br)cc1 | 12.2%
Cn1c(N2CCC(C(N)=O)CC2)nc2c1c(=O)n(Cc1ccc(Br)cc1)c(=O)n2C | -57.3%
COc1cc(/C=N/n2cnnc2)ccc1OS(=O)(=O)c1ccccc1[N+](=O)[O-] | -51%
CC1=CC(C)(C)N(C(=O)CSc2nnc(N)s2)c2cc(C)c(C)cc21 | -6%
Cc1cc(-c2n[nH]c(=S)n2/N=C/C=C/c2ccccc2)n[nH]1 | 6.76%
COc1ccc(Cc2nnc(SCC(=O)NCc3ccco3)o2)cc1 | 8.75%

SMILES | hERG current change (%, negative = inhibition) at 10uM
O=C(COc1ccccc1)NCc1nnc2c3ccccc3c(-c3ccccc3)nn12 | -64.6%
CCOC(=O)C1=C(COC(=O)c2cccc(N(C)C)c2)NC(=O)NC1C (stereo not shown) | 2.49%
O=S(=O)(Cc1cc(-c2ccccc2Cl)no1)c1ccccc1 | -51%
CN(C)c1ccc(C2C3C(=O)NC(=O)C3ON2c2ccc(Cl)cc2)cc1 (stereo not shown) | -64%
CCC(C(=O)Nc1ccc(C)cc1)c1ccccc1 (stereo not shown) | 19.1%
COc1ccc(N(CC(=O)N/N=C/c2cccnc2)S(=O)(=O)c2ccccc2)c(OC)c1 | -40.6%
Cc1ccnn1C(C)C(=O)O (stereo not shown) | 26.3%
CC(Sc1ccccc1)C(=O)N1CCN(S(=O)(=O)c2ccccc2)CC1 (stereo not shown) | -8.83%
O=C(O)CNc1ncccc1[N+](=O)[O-] | -86.1%
COc1cccc(SCc2noc(C(=O)NCC3CCCO3)c2C(=O)O)c1 (stereo not shown) | 11.9%
O=[N+]([O-])c1cccc(N(CC(O)CN2CCCC2)S(=O)(=O)c2ccccc2)c1 (stereo not shown) | -62.4%
COC(=O)c1cc2c(ccn2-c2ccc(F)cc2)n1CC(=O)C(C)(C)C | 14.3%
C=CCN1C(=O)c2ccccc2C1(O)Cc1ccccc1 (stereo not shown) | 16.5%
CC(/C=N/Nc1nnc(C)c(=O)[nH]1)=C\c1ccccc1 | -10.5%
O=C(CNCC1CCCCC1)Nc1ccc(N2CCCCC2)cc1.O=C(O)C(=O)O | -17.3%
COCCCNC(=O)CSc1nc2ccccc2c(=O)n1CCCC(=O)NCC1CCCO1 (stereo not shown) | -0.988%
CC(C)(C)C(=O)Nc1cc(NC(=O)C(C)(C)C)cc(C(=O)NNC(=O)c2ccncc2)c1 | 16.5%
Cc1ccccc1NC(=O)COC(=O)c1cc(=O)c2ccccc2o1 | -67.4%
CCCN(CC(=O)Nc1ccccc1C)C(=O)Cc1n[nH]c(=O)c2ccccc12 | -10.2%
O=C(/C=C/c1ccc([N+](=O)[O-])cc1)NCc1ccco1 | -24.1%
O=C(/C=C/c1c(F)cccc1Cl)c1ccc(O)cc1 | 1.1%
CCCCn1c(N)c(C(=O)NCCN2CCOCC2)c2nc3ccccc3nc21 | -64.1%

SMILES | hERG current change (%, negative = inhibition) at 10uM
CC(NC(=O)c1ccc(S(=O)(=O)N(C)C)cc1)c1ccc(-n2ccnc2)cc1 (stereo not shown) | -74%
C=CCNc1nc(N2CCOCC2)c(C#N)c2c1CN(C)CC2 | -14.1%
O=C1CCCc2nn(-c3ccccc3)nc21 | 11.3%
CN(Cc1cccc2cnccc12)C(=O)CCc1nnc(CCc2ccccc2)o1 | -44.7%
c1coc(C2Nc3ccccc3C3OCCC23)c1 (stereo not shown) | 6.63%
Cc1cc(OCC(=O)NCc2ccncc2)c2c3c(c(=O)oc2c1)CCC3 | -10.3%
Cc1cc(C)n(CC(C)NCc2cn[nH]c2-c2ccc(C)c(C)c2)n1 (stereo not shown) | -35.7%
CCN1CCN(S(=O)(=O)c2ccc(C(=O)Nc3sc4c(c3C(N)=O)CCN(CC)C4)cc2)CC1 | 12.4%
CC(C)C[C@H](NC(=O)c1nc[nH]c1C(=O)N1CC[NH2+]CC1)C(=O)OCc1ccccc1.[Cl-] | 20.5%
Cc1ccc(CNCc2ccccc2Cl)cc1.Cl | -7.02%
COc1cc(OC)c(NC(=O)c2csc(C)c2)cc1Cl | 14.2%
CCOC(=O)c1oc2ccccc2c1CN1CCN(C)CC1.Cl | -61.5%
CCN(CCCNC(=O)C1CCC(=O)N1C1CCCC1)c1cccc(C)c1 (stereo not shown) | -2.31%
CCC(C)NC(=O)CSc1nc2ccc(N3CCOCC3)cc2c(=O)n1CCc1ccccc1 (stereo not shown) | 3.14%
COc1cccc(CC2(CO)CCCN(Cc3nc(-c4cccs4)oc3C)C2)c1 (stereo not shown) | -64.5%
CC(C)N(C(=O)CN1CCC(c2nc3ccccc3[nH]2)CC1)C(C)C | -4.13%
CC1CCN(CCc2nc3ccccc3[nH]2)CC1 | -63.7%
CCOc1ccc2[nH]c3c(NCCCOC)ncnc3c2c1 | -10%
CC(C)Cn1c(-c2ccco2)csc1=Nc1cccnc1 | 8.45%
O=C(CCC(=O)n1ncc2ccccc21)NCc1ccc(F)cc1 | -18.1%
O=C(C[n+]1ccc(C(=O)NCc2ccccc2)cc1)c1ccc(OC(F)F)cc1.[Br-] | -92.8%
COc1ccccc1N1CCN(C(=O)c2cccc(N3C(=O)C4C5C=CC(C5)C4C3=O)c2)CC1 (stereo not shown) | 5.22%
